Compound activity (PubChem BioAssay)
The sample as a whole holds a higher share of hits than the screen did.
mcGAS MS inh = inhibitors of Mus musculus cyclic GMP-AMP synthase, initial high-throughput assay, cell-free, RapidFire MS; hit rate 0.18% among 130,000; recombinant mouse cGAS, cGAMP by RapidFire MS; inhibition, % at 12.5 µM; AID 1259397, 2018;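 active = inhibition of cGAS enzyme activity at or above 60%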;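 also: enzyme stimulated by 45 bp dsDNA with ATP and GTP substrates; cGAMP share of summed cGAMP plus half ATP and half GTP signals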
Target sequence (Q8C6L5 whole entry, looked up): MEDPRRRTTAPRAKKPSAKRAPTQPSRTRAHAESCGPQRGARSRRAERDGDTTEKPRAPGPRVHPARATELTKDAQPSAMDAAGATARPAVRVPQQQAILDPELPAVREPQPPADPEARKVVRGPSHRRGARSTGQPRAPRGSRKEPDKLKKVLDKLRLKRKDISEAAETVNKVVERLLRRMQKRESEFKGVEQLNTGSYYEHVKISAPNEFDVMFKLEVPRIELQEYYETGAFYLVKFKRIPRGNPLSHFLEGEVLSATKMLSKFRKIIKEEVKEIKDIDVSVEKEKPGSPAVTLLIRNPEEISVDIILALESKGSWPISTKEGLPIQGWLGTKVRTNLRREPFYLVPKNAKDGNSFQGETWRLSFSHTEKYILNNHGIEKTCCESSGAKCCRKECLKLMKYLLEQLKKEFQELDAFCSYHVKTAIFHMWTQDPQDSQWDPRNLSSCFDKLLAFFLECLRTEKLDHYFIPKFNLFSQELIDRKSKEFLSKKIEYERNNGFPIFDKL
Each line names hits and unclear results; the compound was inactive in the other large screens; ! = repeats disagree.

CN(CCNC(=O)c1ccn(-c2ccccc2Cl)n1)C1CC1	none
O=C(Cn1cnc2c(nnn2Cc2ccc(Cl)cc2)c1=O)N1CCCCC1	none
O=C(NCc1ccc(N2CCCCC2CCO)nc1)c1cc(-c2cccc(Cl)c2)n[nH]1 (configuration not stated)	none
CC(C)S(=O)(=O)NC(=O)C1(C)CCN1C(=O)Cc1ccsc1 (configuration not stated)	none
N#CCCN(C(=O)c1ccccc1-n1cccc1)C1CC1	none
COc1cc(C)c(S(=O)(=O)Nc2c(F)cccc2F)cc1OC	mcGAS MS inh 87
CCN(CC)CCNC(=O)c1cc(N2CCCCCC2)ccn1	none
COc1cc(C(=O)N2C[C@H](O)[C@@H](N3CCOCC3)C2)ccn1	none
CCN(CC)CCCC(C)NCc1ccccc1OC (configuration not stated)	none
COc1ccc2cc(CNC(=O)NC(C)c3ccc(F)c(F)c3)ccc2c1 (configuration not stated)	none
COc1ccccc1NS(=O)(=O)c1cc(F)ccc1F	none
NC(=O)C(CNC(=O)Nc1ccccn1)Cc1ccc(F)cc1 (configuration not stated)	none
COc1ccc2[nH]c(=O)c(CN3CCCOC(Cn4cccn4)C3)cc2c1 (configuration not stated)	none
NC(=O)NO	none
Cn1nc(C(=O)NNC(=O)C2CCCC2)c2ccccc2c1=O	none
CCN(CC)CCCC(C)Nc1c2ccc(Cl)cc2nc2ccc(OC)cc12 (configuration not stated)	mcGAS MS inh 68!
CC(=O)CC1(O)C(=O)N(CCCOc2ccccc2C)c2ccc(C)cc21 (configuration not stated)	none
c1ccc2c(c1)OCC(c1nn3c(CN4CCOCC4)nnc3s1)O2 (configuration not stated)	none
O=C(NCCN1CCCCC1)c1cc(N2CCCN3CCC[C@H]3C2)ccn1	mcGAS MS inh 78
COCCNC(=O)c1cc(N2CCCN(C)CC2)ccn1	none
O=C(c1nc2sccn2c1CN1CCc2ccccc2C1)N1CCCCC1	none
COc1ccc(C2c3sc(=O)[nH]c3SC3C(=O)NC(=O)C32)cc1 (configuration not stated)	none
c1csc(-c2noc(CN3CCCC(c4nc5ccccc5o4)C3)n2)c1 (configuration not stated)	none
Cc1ccccc1N=Cc1c(C(F)(F)F)[nH]n(-c2nc3ccccc3s2)c1=O	mcGAS MS inh 69
Cc1cn2c(C=C3N=C(c4cccc(F)c4)OC3=O)c(C)nc2s1	none
C=CCN1C(=O)CNC12CCN(C(=S)NCCC)CC2	none
COc1ccc2[nH]c(=O)c(CN3CCC(N4CCCC(O)C4)CC3)cc2c1 (configuration not stated)	none
CN(Cc1n[nH]c2c1CCCCC2)C(=O)c1cc(COc2cccc3cccnc23)on1	none
CCOC(=O)CN1C(=O)CSC1=CC#N	mcGAS MS inh 82
COc1ccc(S(=O)C(C)c2ncc(C(C)(C)C)o2)cc1OC (configuration not stated)	mcGAS MS inh 68
CCOC(=O)Cn1nc(C)c(C)c(C#N)c1=O	none
COc1ccc(NS(=O)(=O)c2cc(C)ccc2C)cc1OC	none
Cc1ccc(Cl)c2c(N=O)c(O)[nH]c12	none
CC1CN(c2ccc(CNC(=O)C3(C#N)CCCC3)cc2F)CC(C)O1 (configuration not stated)	none
CCCC(C)(C)C(=O)N1CCC1(C)C(=O)NS(=O)(=O)c1ccccc1C (configuration not stated)	none
NC(=O)CC(N)=S	mcGAS MS inh 92
COc1cccc2cc(CNC(C)c3ccc(F)c(F)c3)oc12 (configuration not stated)	mcGAS MS inh 67
COc1ccc(C(C)NCC(O)COc2ccc(Cl)cc2Cl)cc1F (configuration not stated)	none
C=CCNC(=O)c1ccccc1N1CCC(N)CC1	none
CC1=C(c2ccccc2)[N+](=O)C2(CCCC2)N1[O-]	mcGAS MS inh 64
S=c1n(CN2CCCC2)nc(C2COc3ccccc3O2)n1-c1ccccc1 (configuration not stated)	none
COc1ccccc1OC(C)(C)C(=O)N1CCN(C)C(C(=O)O)C1 (configuration not stated)	mcGAS MS inh 82!
O=[N+]([O-])C1=Cc2c(ccc3ccccc23)OC1c1ccc2c(c1)OCO2 (configuration not stated)	none
OCc1cn(-c2ccccc2Cl)nn1	mcGAS MS inh 94
CC(C)NC(=O)c1ccc(Cl)c(NS(=O)(=O)c2c(F)cccc2F)c1	none
O=C(O)c1c(Cl)cccc1Oc1ccccc1Cl	none
Cc1ccc(S(=O)(=O)C(C)c2ncc(C(C)(C)C)o2)cc1C (configuration not stated)	none
CN1CCN(C2CCN(C(=O)c3ccccc3)CC2)CC1C(=O)O (configuration not stated)	none
CCOC(=O)C=C1SCC(=O)N1CC(=O)OCC	none
O=C1C2CNC3(C(=O)Nc4ccccc43)C2C(=O)N1C1CCCCC1 (configuration not stated)	none
c1ccc2c(c1)OCC(c1nn3c(CN4CCCCCC4)nnc3s1)O2 (configuration not stated)	mcGAS MS inh 70
CS(=O)(=O)c1nnnn1-c1ccccc1Cl	none
COc1ccccc1-c1ccc(C(=O)N2CCN(C)C(C)C2)cc1 (configuration not stated)	none
COC(C)C(=O)NCC(O)CN1CCC(C)CC1 (configuration not stated)	none
CCN(CC)CCn1c(NC(=O)C2CCN(S(C)(=O)=O)CC2)nc2ccccc21	none
CC(C)(NCc1cc(C#N)ccc1F)c1ccc2c(c1)OCCO2	none
COc1ccc2cc(CN3CCCN(c4ccncc4)CC3)c(=O)[nH]c2c1	mcGAS MS inh 60
C=CCN=Cc1c(C(F)(F)F)[nH]n(-c2nc3ccccc3s2)c1=O	none
CN(C)C(=O)Cc1ccccc1NC(=O)NCCCn1ccnc1	mcGAS MS inh 94
NC(=O)CCN1CCC(c2ccc(F)c(F)c2)CC1	none
CC(Nc1cccc(NC(=O)CO)c1)c1ncc(C(C)(C)C)o1 (configuration not stated)	none
COc1ccc2nc3cc(Cl)ccc3c(Nc3cc(CN4CCCC4)c(O)c(CN4CCCC4)c3)c2n1	none
CC(C)(C)n1ncc2c(=O)n(NC(=O)c3ccco3)cnc21	none
CN(C(=O)c1ccn(-c2ccccc2F)n1)c1cn[nH]c(=O)c1	none
Cc1ccccc1CC(C)(C)NC(=O)NCCn1ccnc1	none
CC(C)c1ccc(-n2cc(O)c(C(=O)N3CCS(=O)CC3)n2)cc1	none
CCN(CC)C(=O)NCC(C(=O)N1CCOCC1)c1ccccc1 (configuration not stated)	none
O=C1NC(=O)C2C1Sc1[nH]c(=O)sc1C2c1ccco1 (configuration not stated)	mcGAS MS inh 89
CC1=C(c2ccc(F)cc2)[N+](=O)C(C)(C)N1[O-]	none
O=C1C2Sc3[nH]c(=O)sc3C(c3ccc(O)cc3)C2C(=O)N1c1ccc(Cl)cc1 (configuration not stated)	none
CCOC(=O)CC(NC(=O)NCc1ccoc1)c1ccccc1 (configuration not stated)	none
COc1ccc(C2=C(C)N([O-])C(C)(C)[N+]2=O)cc1	none
NC(=S)CC(=O)N1CCOCC1	none
Cc1ccccc1CCN1CCC(CN(C(=O)c2nonc2C)C2CCCC2)CC1	none
Cc1nc2ccccc2c(C)c1CC(=O)NCCCn1ccnc1	none
Cc1[nH]n(-c2nc3ccccc3s2)c(=O)c1C=NC1CCN(Cc2ccccc2)CC1	none
